# Data from PubChem BioAssay AID1159580 (chemical genetic matrix, 2015).
# Screen size: about 5,500 compounds; about 2,000 (36%) were called active. Inconclusive results (about 18%) are left out. The list shows a part of the results. Values without a mark were called inactive. Cut-off read from the data, not from the text of the source: active = normalized growth mostly below about 0.91 (no sharp cut-off); inconclusive = no clear call, values can overlap the other calls; inactive = mostly above about 0.92.
# Experiment: chemical genetic growth profiling, strain panel (AID 1159580);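 note: tested at 20 µM; growth read once vehicle control cultures reached saturation at 30 °C; 1 = growth at the plate median or of vehicle wells; lower values mean less growth of the strain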
# Conditions: growth OD
compound,measurement,setting,value
ClC1C(Cl)C(Cl)C(Cl)C(Cl)C1Cl (stereo unspecified),normalized growth,"S. cerevisiae deletion strains, locus YJR075W, strain HOC1, hits give low values",0.926
same,normalized growth,"S. cerevisiae deletion strains, locus YKL009W, strain mrt4, hits give low values",0.964
same,normalized growth,"S. cerevisiae deletion strains, locus YKL068W, hits give low values",0.902 (active)
same,normalized growth,"S. cerevisiae deletion strains, locus YKL085W, strain MDH1 (second series), hits give low values",0.909 (active)
same,normalized growth,"S. cerevisiae deletion strains, locus YKL085W, strain MDH1, hits give low values",0.909 (active)
same,normalized growth,"S. cerevisiae deletion strains, locus YKL160W, strain elf1, hits give low values",0.873 (active)
same,normalized growth,"S. cerevisiae deletion strains, locus YKL190W, strain CNB1, hits give low values",0.954
same,normalized growth,"S. cerevisiae deletion strains, locus YKR001C, strain vps1, hits give low values",0.879 (active)
same,normalized growth,"S. cerevisiae deletion strains, locus YKR026C, strain gcn3, hits give low values",0.964
same,normalized growth,"S. cerevisiae deletion strains, locus YKR091W, strain srl3, hits give low values",0.963
same,normalized growth,"S. cerevisiae deletion strains, locus YLL001W, strain dnm1, hits give low values",0.938
same,normalized growth,"S. cerevisiae deletion strains, locus YLL026W, hits give low values",0.956
same,normalized growth,"S. cerevisiae deletion strains, locus YLL041C, strain sdh2, hits give low values",0.979
same,normalized growth,"S. cerevisiae deletion strains, locus YLR027C, strain aat2, hits give low values",0.916 (active)
same,normalized growth,"S. cerevisiae deletion strains, locus YLR039C, strain RIC1, hits give low values",0.506 (active)
same,normalized growth,"S. cerevisiae deletion strains, locus YLR058C, strain SHM2, hits give low values",0.942
same,normalized growth,"S. cerevisiae deletion strains, locus YLR102C, strain apc9, hits give low values",0.935
same,normalized growth,"S. cerevisiae deletion strains, locus YLR113W, strain HOG1, hits give low values",0.862
same,normalized growth,"S. cerevisiae deletion strains, locus YLR221C, strain rsa3, hits give low values",0.872 (active)
same,normalized growth,"S. cerevisiae deletion strains, locus YLR258W, strain gsy2, hits give low values",0.969
same,normalized growth,"S. cerevisiae deletion strains, locus YLR262C, strain YPT6 (second series), hits give low values",0.659 (active)
same,normalized growth,"S. cerevisiae deletion strains, locus YLR262C, strain YPT6, hits give low values",0.57 (active)
same,normalized growth,"S. cerevisiae deletion strains, locus YLR268W, strain sec22, hits give low values",0.949
same,normalized growth,"S. cerevisiae deletion strains, locus YLR320W, strain mms22, hits give low values",0.622 (active)
same,normalized growth,"S. cerevisiae deletion strains, locus YLR330W, strain CHS5, hits give low values",0.948
same,normalized growth,"S. cerevisiae deletion strains, locus YLR342W, strain FKS1 (second series), hits give low values",0.947
same,normalized growth,"S. cerevisiae deletion strains, locus YLR342W, strain FKS1, hits give low values",0.89 (active)
same,normalized growth,"S. cerevisiae deletion strains, locus YLR357W, strain rsc2, hits give low values",0.996
same,normalized growth,"S. cerevisiae deletion strains, locus YLR370C, strain arc18, hits give low values",0.975
same,normalized growth,"S. cerevisiae deletion strains, locus YLR371W, strain rom2, hits give low values",0.944
same,normalized growth,"S. cerevisiae deletion strains, locus YLR384C, strain iki3, hits give low values",0.991
same,normalized growth,"S. cerevisiae deletion strains, locus YLR418C, strain cdc73, hits give low values",0.843
same,normalized growth,"S. cerevisiae deletion strains, locus YML016C, strain PPZ1, hits give low values",0.945
same,normalized growth,"S. cerevisiae deletion strains, locus YML032C, strain rad52, hits give low values",0.927
same,normalized growth,"S. cerevisiae deletion strains, locus YML120C, strain ndi1, hits give low values",0.978
same,normalized growth,"S. cerevisiae deletion strains, locus YML124C, strain tub3, hits give low values",0.929 (active)
same,normalized growth,"S. cerevisiae deletion strains, locus YMR058W, strain fet3, hits give low values",0.846 (active)
same,normalized growth,"S. cerevisiae deletion strains, locus YMR078C, strain ctf18, hits give low values",0.918
same,normalized growth,"S. cerevisiae deletion strains, locus YMR125W, strain sto1, hits give low values",1.03
same,normalized growth,"S. cerevisiae deletion strains, locus YMR129W, hits give low values",0.988
same,normalized growth,"S. cerevisiae deletion strains, locus YMR205C, strain PFK2, hits give low values",0.665 (active)
same,normalized growth,"S. cerevisiae deletion strains, locus YMR223W, strain ubp8, hits give low values",0.956
same,normalized growth,"S. cerevisiae deletion strains, locus YMR231W, strain pep5, hits give low values",1.01
same,normalized growth,"S. cerevisiae deletion strains, locus YMR263W, strain SAP30, hits give low values",0.955
same,normalized growth,"S. cerevisiae deletion strains, locus YMR307W, strain GAS1, hits give low values",1.07
same,normalized growth,"S. cerevisiae deletion strains, locus YNL067W, strain RPL9B, hits give low values",0.968
same,normalized growth,"S. cerevisiae deletion strains, locus YNL071W, strain lat1, hits give low values",0.638 (active)
same,normalized growth,"S. cerevisiae deletion strains, locus YNL128W, strain TEP1, hits give low values",0.958
same,normalized growth,"S. cerevisiae deletion strains, locus YNL153C, strain GIM3, hits give low values",0.969
same,normalized growth,"S. cerevisiae deletion strains, locus YNL183C, strain NPR1, hits give low values",0.905
same,normalized growth,"S. cerevisiae deletion strains, locus YNL209W, strain ssb2, hits give low values",0.992
same,normalized growth,"S. cerevisiae deletion strains, locus YNL233W, strain BNI4, hits give low values",0.975
same,normalized growth,"S. cerevisiae deletion strains, locus YNL248C, strain rpa49, hits give low values",0.995
same,normalized growth,"S. cerevisiae deletion strains, locus YNL250W, strain rad50, hits give low values",0.909
same,normalized growth,"S. cerevisiae deletion strains, locus YNL271C, strain bni1, hits give low values",0.948
same,normalized growth,"S. cerevisiae deletion strains, locus YNL298W, strain CLA4, hits give low values",0.946
same,normalized growth,"S. cerevisiae deletion strains, locus YNL322C, strain KRE1 (second series), hits give low values",0.969
same,normalized growth,"S. cerevisiae deletion strains, locus YNL322C, strain KRE1, hits give low values",0.941
same,normalized growth,"S. cerevisiae deletion strains, locus YNR049C, strain mso1, hits give low values",0.975
same,normalized growth,"S. cerevisiae deletion strains, locus YNR052C, strain pop2, hits give low values",0.963
same,normalized growth,"S. cerevisiae deletion strains, locus YOL006C, strain TOP1, hits give low values",0.843
same,normalized growth,"S. cerevisiae deletion strains, locus YOL012C, strain htz1",0.8
same,normalized growth,"S. cerevisiae deletion strains, locus YOL147C, strain pex11, hits give low values",0.929 (active)
same,normalized growth,"S. cerevisiae deletion strains, locus YOR001W, strain rrp6, hits give low values",0.963
same,normalized growth,"S. cerevisiae deletion strains, locus YOR061W, strain CKA2, hits give low values",0.948
same,normalized growth,"S. cerevisiae deletion strains, locus YOR069W, strain VPS5, hits give low values",0.963
same,normalized growth,"S. cerevisiae deletion strains, locus YOR070C, strain gyp1, hits give low values",0.965
same,normalized growth,"S. cerevisiae deletion strains, locus YOR080W, strain dia2, hits give low values",1.02
same,normalized growth,"S. cerevisiae deletion strains, locus YOR083W, strain WHI5, hits give low values",0.914
same,normalized growth,"S. cerevisiae deletion strains, locus YOR106W, strain vam3, hits give low values",0.942
same,normalized growth,"S. cerevisiae deletion strains, locus YOR136W, strain idh2, hits give low values",0.962
same,normalized growth,"S. cerevisiae deletion strains, locus YOR144C, strain elg1, hits give low values",0.94
same,normalized growth,"S. cerevisiae deletion strains, locus YOR184W, strain ser1, hits give low values",0.977
same,normalized growth,"S. cerevisiae deletion strains, locus YOR231W, strain MKK1, hits give low values",0.971
same,normalized growth,"S. cerevisiae deletion strains, locus YOR265W, strain rbl2, hits give low values",0.981
same,normalized growth,"S. cerevisiae deletion strains, locus YOR270C, strain vph1, hits give low values",0.67 (active)
same,normalized growth,"S. cerevisiae deletion strains, locus YOR290C, strain snf2, hits give low values",0.921
same,normalized growth,"S. cerevisiae deletion strains, locus YOR316C, strain cot1, hits give low values",0.924
same,normalized growth,"S. cerevisiae deletion strains, locus YPL051W, strain arl3, hits give low values",0.872 (active)
same,normalized growth,"S. cerevisiae deletion strains, locus YPL055C, strain LGE1, hits give low values",0.965
same,normalized growth,"S. cerevisiae deletion strains, locus YPL078C, strain atp4, hits give low values",0.865 (active)
same,normalized growth,"S. cerevisiae deletion strains, locus YPL106C, strain sse1, hits give low values",1.01
same,normalized growth,"S. cerevisiae deletion strains, locus YPL240C, strain hsp82, hits give low values",0.978
same,normalized growth,"S. cerevisiae deletion strains, locus YPL241C, strain CIN2, hits give low values",0.961
same,normalized growth,"S. cerevisiae deletion strains, locus YPL256C, strain CLN2, hits give low values",0.821 (active)
same,normalized growth,"S. cerevisiae deletion strains, locus YPR119W, strain clb2, hits give low values",0.923 (active)
same,normalized growth,"S. cerevisiae deletion strains, locus YPR141C, strain kar3, hits give low values",0.89 (active)
same,normalized growth,"S. cerevisiae deletion strains, locus YPR163C, strain tif3, hits give low values",0.938
same,normalized growth,"S. cerevisiae deletion strains, locus YPR167C, strain met16, hits give low values",0.91 (active)
same,normalized growth,"S. cerevisiae deletion strains, strain wtn01, hits give low values",0.932
same,normalized growth,"S. cerevisiae strains, strain wild type, hits give low values",0.952
